From PubChem
Shown are actives, neighbours in structure and some others; about 3.3% of the full set was active somewhere.
FBPA Giardia inh: inhibitors of Giardia lamblia fructose-1,6-bisphosphate aldolase; purified Giardia FBPA; A8B2U2; AID 2451; Potency, µM (top dose mostly 59.6 µM), usual class: inhibitors; 290,000 tested, 0.71% active; also: nearly all actives have a fitted effect of over 55% in size
Target sequence (A8B2U2 whole entry, looked up): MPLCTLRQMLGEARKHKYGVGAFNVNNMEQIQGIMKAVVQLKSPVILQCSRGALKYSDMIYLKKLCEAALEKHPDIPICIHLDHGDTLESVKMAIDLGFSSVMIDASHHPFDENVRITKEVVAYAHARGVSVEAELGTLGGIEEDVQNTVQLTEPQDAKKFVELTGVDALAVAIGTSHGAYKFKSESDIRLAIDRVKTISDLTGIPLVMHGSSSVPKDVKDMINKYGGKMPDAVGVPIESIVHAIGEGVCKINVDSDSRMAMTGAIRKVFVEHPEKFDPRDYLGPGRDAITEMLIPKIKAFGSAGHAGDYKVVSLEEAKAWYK
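Giardia FBPA (40 nM reagent) was preincubated 10 min at RT with compound (up to 57.5 uM final), then substrate plus GAPDH/TPI/NAD/arsenate coupling system with diaphorase/resazurin was added; resorufin fluorescence (525/598 nm) was read after 20 min.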
LmPK inhibitor: blocks Leishmania mexicana pyruvate kinase activity; Potency, µM (top dose mostly 57.5 µM), usual class: inhibitors; Q27686; 290,000 tested, 0.37% active; purified LmPK, Kinase-Glo ATP luminescence, 1 h
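Purified LmPK (0.1 nM) with 0.5 mM PEP and 0.1 mM ADP in imidazole buffer pH 7.2 with MgCl2/KCl, 1 h at room temperature. ATP formed was read by luciferase luminescence and normalized to no-enzyme and uninhibited controls.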
Sm TGR inh: blocks Schistosoma mansoni thioredoxin glutathione reductase | Q962Y6 | purified TGR, DTNB reduction, TNB absorbance 405 nm | Potency, µM (top dose mostly 114 µM), most hits filed as inhibitors | 360,000 tested, 3% active; also: nearly all actives have a fitted effect of over 60% in size
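First, TGR (20 nM dispensed) and NADPH were mixed with compound. Second, a 15 min room-temperature incubation followed. Third, further NADPH and then DTNB were added to start the reaction. Finally, TNB absorbance was monitored kinetically.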
RE007 growth inh: less growth of the S. pombe RE007 Vpr strain | S. pombe RE007 Vpr strain, BacTiter-Glo ATP luminescence, 24 h | Potency, µM (doses to about 92.2 µM), actives largely listed as inhibitors | 360,000 tested, 0.21% active | AID 651644; active = well fitted falling curve with a large enough effect; inconclusive = small, poorly fitted or top-dose-only effect; inactive = no such curve, though single readings can be large or run the other way; also: nearly all actives have a fitted effect of over 50% in size
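Fission yeast strain RE007, carrying one chromosomally integrated HIV-1 vpr copy, was seeded at OD 0.01 in PMG+AL medium with 23 nL pinned compound. After 24 h at 30 °C and 99% humidity, viability was read by BacTiter-Glo luminescence.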
TbPYK inhibitor: blocks Trypanosoma brucei pyruvate kinase. TbPYK enzyme, Kinase-Glo Plus ATP luminescence, 45 min. AID 624173. Q57TT1. 410,000 tested, 0.12% active. Potency, µM (titrated, usually from 76.8 µM), hits mostly inhibitors; also: nearly all actives have a fitted effect of over 50% in size
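In this concentration-response screen, enzyme-free wells defined baseline while DMSO plates tracked drift. Each reaction combined TbPYK, substrate, compound and 130 uM ADP for 45 min at room temperature. Kinase-Glo Plus luminescence gave the signal.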
LmPK inh confirm: Confirms inhibition of Leishmania mexicana pyruvate kinase; Potency, µM (titrated, usually from 57.5 µM), usual class: inhibitors; AID 2559; shares compounds with LmPK inhibitor; 150 tested, 40% active; purified LmPK, Kinase-Glo ATP luminescence, 1 h;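 active = compounds giving a full or partial concentration-response curve, as inhibitors or activators; inconclusive = weak, top-dose-only or unclear curve responses; inactive = no response at any tested dose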
A number is an active result; - = inactive; ? = inconclusive; . = no result given; [ ] = another dose, or the depositor's remark. Unless noted, calls follow the shape of the dose curve; as a rule, active = well fitted curve in the direction sought with a large enough effect; inconclusive = small, poorly fitted or top-dose-only effect, or another doubt; inactive = no such curve, though single readings can be large; an effect the other way counts as inactive or inconclusive.

SMILES	FBPA Giardia inh	LmPK inhibitor	Sm TGR inh	RE007 growth inh	TbPYK inhibitor	LmPK inh confirm
O=C1c2ccccc2C(=O)N1CCc1c[nH]c2ccc(O)cc12	-	-	-	-	-	.
CC(Cl)C(=O)c1ccc2c(c1)CCN2C(=O)C1CC1 (configuration not stated)	-	-	?	-	-	.
CCOc1ccc(/C=N/NC(=O)c2c(-c3ccccc3)noc2C)cc1	-	-	-	-	-	.
COc1ccc(OCC(=O)C2CC2)c(C#N)c1	-	-	-	-	-	.
Cc1[nH]cnc1C(=O)N/N=C/c1c(Cl)cccc1Cl	-	?	-	?	?	.
COC(=O)c1sc(NC(=O)c2ccoc2C)nc1C	-	7.08µM	-	-	-	16.3µM
C/C(N)=C(/C#N)C(=O)COC(=O)C(NS(=O)(=O)c1ccc(Cl)cc1)C(C)O (configuration not stated)	-	-	-	-	-	.
Cc1csc(NC(=O)c2ccc(OCC3CCCO3)cc2)n1 (configuration not stated)	-	-	-	-	-	.
O=C(Nc1ccc(N2CCOCC2)cc1)c1cn2ccccc2n1	-	2.82µM	-	-	?	16.3µM
CCCc1sc(N/N=C/c2ccccn2)nc1-c1ccc(F)cc1	-	-	-	?	-	.
Cc1ccc(CNC(=O)CN2Cc3ccccc3C2=O)cc1	.	.	-	.	-	.
O=C(Nc1ccc(NC(=O)c2ccccn2)cc1)C(=O)Nc1ccc2c(c1)OCCO2	-	-	-	-	-	.
CC(C)(C)OC(=O)N1CCC(c2c(C(=O)O)cnn2-c2ccc(Cl)cc2)CC1	?	-	-	-	-	.
OC(CNCCCN1CCCCC1)COc1ccccc1 (configuration not stated)	-	-	-	-	-	.
COn1c(SCc2ccc(Cl)cc2)nc2ccccc2c1=O	-	-	-	-	-	-
Cc1nc(N/N=C/c2ccccn2)sc1C	-	10µM	-	15.8µM	?	18.3µM
O=P(Oc1ccccc1)(Oc1ccccc1)C(O)c1ccccc1 (configuration not stated)	.	.	-	-	-	.
CC[n+]1c(C)sc2sc3ccccc3c21	?	2.82µM	-	.	.	4.61µM
O=C(NC(=O)c1ccccc1)Nc1ccccn1	.	4.47µM	-	.	.	13µM
COc1ccc(CCNC(=O)C/C(C)=N/NC(=O)c2ccc(N)cc2)cc1OC	-	-	-	-	-	.
Cc1cnccc1CN(C)Cc1cn(C)nc1-c1cccc(Cl)c1	-	-	?	-	-	-
COc1ccc(-c2csc(Nc3ncccc3C)n2)cc1OC	-	-	-	-	-	.
CCOc1ccc(OCC(=O)Nc2nccs2)cc1	-	10µM	.	?	22.4µM	13µM
COC(=O)c1ccc(C(=O)OC)c(NC(=O)Oc2ccccc2)c1	-	-	-	-	-	.
O=C1c2ccccc2-c2nnc(-c3ccccc3)cc21	-	2.82µM	-	?	?	7.3µM
SMILES	FBPA Giardia inh	LmPK inhibitor	Sm TGR inh	RE007 growth inh	TbPYK inhibitor	LmPK inh confirm
Cc1cccc(N2C(=O)CC(Sc3nccc(C)n3)C2=O)c1 (configuration not stated)	-	-	-	-	-	.
Nc1ccc2nc(-c3ccccc3)sc2c1	-	8.91µM	-	?	?	16.3µM
CCOc1ccc(/C=N/NC(=O)COc2ccccc2-c2ccccc2)cc1	-	-	-	-	-	-
COc1cc(S(=O)(=O)N2CCOCC2)ccc1NC(=O)COC(=O)c1ccccn1	-	-	-	-	-	.
O=C(Nc1ccc2c(c1)OCCO2)c1ccccn1	-	5.01µM	-	?	?	18.3µM
CN(Cc1cn(C)nc1-c1cccc(Cl)c1)CC1CCCCO1 (configuration not stated)	-	-	-	-	-	-
S=c1[nH]c2ncccc2o1	?	-	-	-	-	.
O=C(/C=C/c1ccc2c(c1)OCO2)c1ccccn1	?	5.01µM	-	?	?	20.6µM
O=C(/C=C/c1cccc([N+](=O)[O-])c1)c1ccc([N+](=O)[O-])o1	.	.	.	-	-	.
COc1cc(C2CC(=O)Nc3cc4c(cc32)OCCO4)cc(Br)c1OC (configuration not stated)	.	.	-	.	-	.
CN=c1scc(-c2ccco2)n1/N=C/c1ccc(O)c(O)c1	?	5.62µM	10µM	-	-	?
CCCS(=O)(=O)c1c(S(=O)(=O)CCC)c2c(N)cccn2c1C(=O)OC	?	-	.	-	-	.
COc1ccccc1NC(=O)c1ncn(-c2ccccc2)n1	.	.	-	.	-	.
Cc1cnccc1CN(C)Cc1cn(C)nc1-c1ccc(Oc2ccccc2)cc1	-	-	-	-	-	-
C=CCNC(=O)CN1C(=O)NC(C)(c2ccc(OC)cc2)C1=O (configuration not stated)	-	-	-	-	-	.
O=C1OC(Nc2nc3ccccc3s2)c2ccccc21 (configuration not stated)	-	-	-	-	-	.
Cc1ccccc1N=CC1=C(O)c2ccccc2C1=O	-	3.98µM	.	?	?	14.6µM
Cc1ccc(C(=O)n2c(N)nc3ccccc32)cc1	-	5.01µM	.	-	-	32.6µM
COC(=O)c1ccc(Nc2nc(C)cc(C)n2)cc1	-	-	-	-	-	-
CCOC(=O)Cc1csc(NC(=S)NC(=O)c2ccc([N+](=O)[O-])cc2)n1	?	7.08µM	?	-	-	?
O=c1c2ccccc2cnn1Cc1n[nH]c(=S)n1-c1ccc(Cl)cc1	-	?	-	-	?	.
CCOc1ccc(N2C(=O)CN=C2Nc2ccccc2Cl)cc1	.	-	-	-	-	-
CC(=O)Oc1ccc(-c2nc(-c3cccnc3)no2)cc1	-	5.01µM	-	-	-	5.8µM
O=C(c1ccccc1)N1CCN(CCc2ccccc2)CC1	-	-	-	-	-	.
O=C(c1ccccc1)c1cc2ccc(O)cc2oc1=O	-	3.55µM	-	?	?	7.3µM
SMILES	FBPA Giardia inh	LmPK inhibitor	Sm TGR inh	RE007 growth inh	TbPYK inhibitor	LmPK inh confirm
Cc1coc(C)c1C(=O)CC1(O)C(=O)N(Cc2ccccc2)c2ccccc21 (configuration not stated)	-	-	-	-	-	.
Cc1ccc(C(=O)O/N=C(\N)c2ccccc2)c(Cl)c1	-	4.47µM	-	?	?	18.3µM
Cc1ccnc(NC(=O)c2ccc3c(c2)OCO3)c1	-	14.1µM	-	?	?	16.3µM
CCOC(=O)C1CCN(S(=O)(=O)c2cccc3nonc23)CC1	-	-	-	-	-	.
COc1ccc(C(=O)Nc2cccc(OC)c2)cc1	-	?	-[11.4 µM]	?	?	?
COc1cccc(NC(=O)CSc2nc3ccccc3cc2Cc2ccccc2)c1	-	-	-	-	-	-
COc1ccccc1-c1nnn(CC#N)n1	-	-	-	-	-	.
COc1ccc(OC)c(C2C(C(=O)Nc3ccc(F)cc3)=C(C)Nc3nc(CCCO)nn32)c1 (configuration not stated)	?	-	-	-	-	.
CC(/C=N/n1c(-c2ccc(Cl)cc2)n[nH]c1=S)=C\c1ccco1	-	-	-	.	?	.
CC(=O)Oc1ccc(Oc2ccc(-c3noc(C)n3)cc2)cc1	-	-	-	?	-	.
COc1ccc(-n2nnc3c(=O)n(CC(=O)Nc4cc(C)on4)cnc32)cc1	-	-	-	-	-	.
